{"source": "the supplement of paper PMC10723795", "note": "± gives the standard deviation of the averaged measurements."}
{"system": "RPE1", "assay": "nucleolar normality score relative to DMSO (fraction of DMSO control); RPE1 is a non-cancer human cell line; higher = more normal nucleoli (less nucleolar stress)", "description": "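Selected screen hits were validated in hTERT lines (BJ5TA, CHON-002, RPE1) and cancer lines (DLD1, HCT116). Cells were immunostained for nucleolin and UBF and the nucleolar normality score was measured per field of view, with 4 fields per drug. Scores are normalized to each cell line's own DMSO control. Dose and time are not stated for this panel.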"}
{"smiles": "CC[C@@]1(O)C(=O)OCc2c1cc1n(c2=O)Cc2cc3ccccc3nc2-1", "note": "[Camptothecin]", "nucleolar normality score": "0.413 ± 0.024"}
